The list is not random: actives were taken first. Their share in the collection is about 1.7%.
KCNH2 3.1 inh: KCNH2 3.1 (human) potassium channel inhibition. U2OS KCNH2 3.1, thallium flux FluxOr; stronger effect = lower value. activity change, % (tested at about 1.8 µM). 0.95% of 340,000 active;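 active means maximum activity change below -70%; inconclusive means maximum activity change from -70% to -50%; inactive means maximum activity change above -50%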;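 further: thallium influx rate constant from kinetic fluorescence after stimulation buffer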
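Normalized rate constant (relative to positive and negative DMSO controls) derived from a 2 min kinetic fluorescence read after stimulation; U2OS cells expressing the 3.1 isoform via virus at 1.77 x 10^8 /mL.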
USP1 inh: inhibitors of human USP1/UAF1 deubiquitinase. 0.23% of 390,000 active. AID 743255. recombinant USP1/UAF1, Ub-Rhodamine cleavage fluorescence. Potency, µM (titrated, usually from 57.1 µM), inactives show top-dose activity change, negative = inhibition, hits mostly inhibitors. O94782; active means well fitted inhibition curve with a large enough effect; inconclusive means small, poorly fitted or top-dose-only effect; inactive means no such curve, though single readings can be large or run the other way; further: potency means the concentration at half of the fitted maximal effect; nearly all actives have a fitted effect of over 60% in size
Target sequence (O94782 whole entry, looked up): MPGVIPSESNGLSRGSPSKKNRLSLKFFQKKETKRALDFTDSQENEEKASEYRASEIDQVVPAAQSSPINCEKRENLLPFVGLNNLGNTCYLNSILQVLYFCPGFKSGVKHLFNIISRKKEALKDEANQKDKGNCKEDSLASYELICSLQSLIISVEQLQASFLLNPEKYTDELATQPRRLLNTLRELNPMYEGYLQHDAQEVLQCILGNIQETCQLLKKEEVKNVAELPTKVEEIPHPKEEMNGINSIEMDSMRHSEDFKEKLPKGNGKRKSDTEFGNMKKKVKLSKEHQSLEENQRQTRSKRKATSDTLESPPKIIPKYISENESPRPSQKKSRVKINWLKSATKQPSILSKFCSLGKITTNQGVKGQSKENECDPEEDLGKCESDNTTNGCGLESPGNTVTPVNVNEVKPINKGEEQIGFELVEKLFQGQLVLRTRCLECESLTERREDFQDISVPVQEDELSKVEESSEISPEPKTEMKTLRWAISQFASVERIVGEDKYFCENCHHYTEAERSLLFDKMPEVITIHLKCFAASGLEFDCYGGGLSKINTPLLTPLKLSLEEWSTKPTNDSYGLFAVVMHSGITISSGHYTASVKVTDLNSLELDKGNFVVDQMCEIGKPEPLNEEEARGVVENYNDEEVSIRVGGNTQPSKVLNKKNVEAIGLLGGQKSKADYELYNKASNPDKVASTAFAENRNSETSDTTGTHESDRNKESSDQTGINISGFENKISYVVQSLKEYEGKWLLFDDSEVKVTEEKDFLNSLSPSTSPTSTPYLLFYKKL
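USP1/UAF1 complex (1 nM) preincubated 15 min at room temperature with compound, then Ub-Rho substrate (150 nM final) added. Kinetic fluorescence at 480/540 nm over 6 reads at 60 s intervals; 50 mM HEPES pH 7.8, 0.5 mM EDTA, 0.1 mg/ml BSA, 1 mM TCEP, 0.01% Tween-20.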
hERG WT inh: blocks the wildtype human KCNH2 potassium channel; activity change, % at 1.84 µM; U2OS, BacMam KCNH2, thallium flux FluxOr; stronger effect = lower value; 0.37% of 340,000 active; AID 720551;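 active means maximum activity change below -70%; inconclusive means maximum activity change between -70% and -50%; inactive means maximum activity change above -50%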
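U2OS cells were transduced with wild-type KCNH2 virus (2.03 x 10^8 / mL) for 4 h at room temperature, then cultured overnight at 37 C. Thallium flux was read with FluxOr dye. Rate constants were normalized to DMSO controls.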
Giardia killer: kills Giardia lamblia; Giardia lamblia trophozoite viability; activity change, % at 7.66 µM, hits read low; 0.15% of 340,000 active; AID 540267; in the data active means activity change below about -80%; inconclusive means between about -30% and that limit;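 further: parasites exposed to compound for two days anaerobically before the ATP read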
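ATP-content bioluminescence gauges trophozoite survival. Cells (100/well) receive compound and incubate anaerobically for 48 hrs at 37 deg C; detection reagent follows for 15-30 min at room temperature.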
FBPA coupling cs: inhibits coupling enzyme system, counter-screen for aldolase hits | coupling enzyme system counterscreen, AmpLite Red fluorescence | 0.67% of 290,000 active | activity change, negative = inhibition, % at 58.2 µM, hits read low | AID 2472; in the data active means activity change below about -30%
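Counterscreen lacking aldolase: glyceraldehyde-3-phosphate coupling-enzyme reagent preincubated 10 min at RT with compound (at 57.5 uM final), then substrate/coupling system with AmpLite Red added; fluorescence read at 525/598 nm after 20 min RT.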
* hit, by the source's call; ? = inconclusive; nt = no result shown. On the % scale 0 is the no-effect control and ±100 the full control effect.

SMILES | KCNH2 3.1 inh | USP1 inh | hERG WT inh | Giardia killer | FBPA coupling cs
CC(=O)N(C)C1=C(N2CCOCC2)C(=O)c2ccccc2C1=O | -25 | ? | -19 | -26 | -56*
CNC(=S)N(CCc1c(C)[nH]c2ccccc12)Cc1cccnc1 | -191* | -7% | -133* | -6 | 7
COC(=O)c1cc(S(=O)(=O)NCc2cccs2)c[nH]1 | 3 | -20% | -244* | 3 | 0
Cn1c(CCN2CCN(c3ccccn3)CC2)nc2cc(NS(=O)(=O)c3ccccc3)ccc21 | -76* | -26% | -28 | -18 | 5
O=C(CSc1nnc(-c2ccc(Cl)cc2)o1)N1CCc2ccccc21 | nt | -19% | nt | nt | nt
CC1CCN(Cc2c(O)ccc3c2O/C(=C\c2ccco2)C3=O)CC1 | -4 | 32µM* | 2 | 14 | -7
CC(C)NC(=O)c1ccccc1N(Cc1ccccc1)S(C)(=O)=O | -75* | -11% | -25 | -6 | 0
CCC1Oc2ccc(C)cc2N(CC(=O)NCCc2ccccc2)C1=O (configuration not stated) | nt | -4% | nt | nt | nt
Cc1ccc(C(=O)NC(=S)N2CC(C)OC(C)C2)cc1[N+](=O)[O-] (configuration not stated) | -91* | -16% | 2 | 4 | -2
COc1ccc(OC)c(/C=C2\Oc3cc(OCC(=O)N4CCC[C@H]4C(=O)O)ccc3C2=O)c1 | 0 | -22% | 35 | -8 | 1
Cc1cccc(Nc2nc(N)c([N+](=O)[O-])c(NCCO)n2)c1 | 5 | 1% | 3 | 4 | 1
CCC(C)C1=CC(=Nc2c(C)n(C)n(-c3ccccc3)c2=O)C=C(C(C)CC)C1=O (configuration not stated) | -4 | -15% | 24 | 11 | -27
COc1ccc(S(=O)(=O)c2nnn(-c3ccc(C)c(Cl)c3)c2C)cc1 | nt | -4% | nt | nt | nt
Cc1ccc(Nc2nc(N)nc(CN3CCN(C(=O)c4ccco4)CC3)n2)cc1Cl | -94* | -15% | -10 | 6 | -1
COc1ccccc1/C=N/n1cnnc1 | 18 | ? | -4 | -4 | 1
CCN(CC)C(=O)C1=C(C)N(CCCOC)C(=O)C(CC(=O)NCCc2ccccn2)C1 (configuration not stated) | -2 | -3% | 2 | nt | nt
O=C(NCCCn1ccnc1)c1noc2c1CCCC2 | 19 | 10% | 1 | -6 | 1
CCCCN(CCCC)S(=O)(=O)c1ccc(NC(=O)c2c(-c3ccccc3)noc2C)cc1 | nt | -27% | nt | nt | nt
CC1CCN(S(=O)(=O)N2CCC(C(=O)NCc3ccccc3Cl)CC2)CC1 | nt | -4% | nt | nt | nt
CCCC(=O)N1CC(=O)Nc2ccc(F)cc2C1c1ccccc1 (configuration not stated) | -87* | -3% | 1 | -27 | 3
O=C1c2ccccc2C(=O)N1c1ccc(O)cc1 | nt | nt | nt | 2 | nt
CCOc1cc(CNc2ccc(N3CCCC3)cc2)cc(Cl)c1OC | 5 | 28µM* | -3 | -3 | -22
C/C(=N/NC(=O)C(O)(c1ccccc1)c1ccccc1)c1ccc([N+](=O)[O-])o1 | -15 | -19% | -7 | -90* | -5
COc1ccc(C(=O)NC(=S)Nc2ccc3oc(=O)ccc3c2)cc1OC | -99* | -1% | -3 | 9 | 2
COc1cc(C(=O)O[C@H]2C/C(C)=C/CC/C(C)=C/[C@@H](O)C2C(C)C)ccc1O (some centres not stated) | nt | nt | nt | nt | 1
SMILES | KCNH2 3.1 inh | USP1 inh | hERG WT inh | Giardia killer | FBPA coupling cs
O=S(=O)(c1ccc2ccccc2c1)N1CCOCC1 | 2 | 1% | -1 | 14 | -2
CCOC(=O)c1c(NC(=O)CNC2CCCCC2)sc(C)c1C | -83* | -9% | 6 | -9 | -1
CN1C[C@@H]2C(c3ccccc3)C3(c4ccccc4)CC2(C3)[C@H]1c1ccccc1 (some centres not stated) | -43 | -18% | 6 | -11 | 1
COc1ccccc1OCCCCN1CCN(C(c2ccccc2)c2ccccc2)CC1 | -93* | -15% | -49 | -26 | 2
COc1ccc2cc(Br)ccc2c1CC(=O)NC1CC(C)(C)NC(C)(C)C1 | -3 | -9% | -123* | 12 | 5
Cc1nc2ccc(F)cc2cc1C(=O)Nc1ccc(Cl)c(Cl)c1 | 4 | -6% | -130* | 3 | 0
CCCn1c(/N=C/c2ccccc2O)nc2ccccc21 | 5 | -8% | -8 | 3 | -2
O=C(Cn1cc(C(=O)C2CCCCC2)c2ccccc21)Nc1ccccc1Cl | nt | -2% | nt | nt | nt
O=[N+]([O-])c1ccc(C(O)CN2CCN(Cc3ccccc3)CC2)cc1 (configuration not stated) | -70* | -6% | -16 | -2 | -3
CCN(CC)CCCNc1ccc2ncn3c4ccc(O)cc4c(=O)c1c23 | 19 | 28µM* | 3 | -8 | nt
COc1ccc2[nH]c(C)c(CCN(Cc3cccs3)C(=S)Nc3cccc(F)c3)c2c1 | -3 | -25% | -16 | -8 | -43*
c1ccc2c(-c3nc4ccccc4[nH]3)cccc2c1 | -122* | ? | 16 | nt | nt
OC(COc1ccccc1)CN1CCN(C(c2ccccc2)c2ccccc2)CC1 (configuration not stated) | -109* | -9% | -120* | 8 | 1
CCCCSC1=C(C#N)C(c2ccccc2C)CC(=O)N1 (configuration not stated) | 5 | -26% | -311* | -2 | 3
COc1ccc(-c2ccnc(SCC(=O)c3ccc(OC)c(OC)c3)n2)cc1 | -106* | -13% | -12 | -12 | 4
Nc1nnc(SCC(=O)Nc2ccccc2C(F)(F)F)s1 | nt | -5% | nt | nt | nt
CC(C)=C(NC(=O)c1ccccc1)C(=O)NCc1ccccc1 | -118* | -12% | -8 | 8 | 0
COC(=O)c1sccc1NC(=O)c1c(-c2ccccc2)noc1C | -74* | -15% | 0 | -22 | 0
CCCC(=O)NC(c1ccccc1Cl)c1ccc2cccnc2c1O (configuration not stated) | -97* | -5% | -17 | 14 | -1
CC(=O)Nc1ccc(N(C(=O)CNC(=O)c2ccco2)C(C(=O)NCc2ccco2)c2ccccc2F)cc1 (configuration not stated) | -111* | -10% | 2 | 21 | 2
Cc1ccc(C)c(NC(=O)CCN2CCC(C)CC2)c1 | -2 | -15% | 13 | 6 | -2
O=C(NCc1ccco1)c1cc(NS(=O)(=O)c2cccc([N+](=O)[O-])c2)ccc1O | -198* | -4% | -152* | 37 | 10
COc1ccc(CCNC(=O)Cn2cc(S(=O)(=O)Cc3ccc(F)cc3)c3ccccc32)cc1OC | nt | -9% | nt | nt | nt
COc1cccc(C2CC(=O)N3CN(c4cccc(Cl)c4C)CSC3=C2C#N)c1OC (configuration not stated) | 7 | -20% | 4 | 11 | -14
CCOc1ccc(NC(=O)c2ccc(F)c(S(=O)(=O)N3CCN(c4ccccn4)CC3)c2)cc1 | -71* | -12% | 3 | -16 | 0
N#C/C(=C\c1ccc(N2CCOCC2)o1)c1ccccc1 | -18 | ? | -1 | -3 | -44*
CC(NC(=O)/C(C#N)=C/c1ccc([N+](=O)[O-])o1)c1ccccc1 (configuration not stated) | -11 | -10% | 2 | -28 | -36*
O=C1Nc2ccccc2C1Cc1ccc(Br)cc1 (configuration not stated) | nt | -1% | nt | nt | nt

High-throughput results (PubChem BioAssay)
